TROY signal inh: inhibitors of TROY-dependent NF-kB signaling. Q293 LMP1-TROYcd NF-kB luciferase reporter, 4 h. inhibition, % at 10 µM. 360,000 compounds, 0.98% hits. AID 1347056;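 active = compounds whose plate-normalised and pattern-corrected inhibition of the luciferase reporter signal at the single screening dose is 50% or more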
TWEAK Fn14 block: blocks TWEAK-Fn14 interaction in a reporter cell assay; TWEAK-stimulated Fn14 reporter cells, luciferase luminescence, 8 h; inhibition, % at 10 µM; 360,000 compounds, 2% hits; in the data active = inhibition above about 50%
EWS-Fli block: EWS/Fli transcriptional activity inhibition; A673 NR0B1-luciferase reporter, viability-normalised; inhibition, % at 12.6 µM; 350,000 compounds, 0.67% hits;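 active = mean inhibition of at least 50% after viability correction, with every replicate also passing that limit; inconclusive = mean reaches 50% but only one of two replicates passes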;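 also: firefly luciferase signal divided by Alamar Blue viability fluorescence both relative to DMSO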
PAX8 reporter: lowers PAX8-driven luciferase in RMG-I cells | RMG-I TPO-luciferase reporter, SteadyGlo, 24 h | inhibition, % at 12.6 µM | 360,000 compounds, 1.2% hits;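 active = mean replicate inhibition at least 60% with every replicate also reaching 60%; inconclusive = only one of the two criteria is met; inactive = mean below 60% and not all replicates reaching 60%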;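 also: luciferase light reporting Pax8 driven TPO promoter activity; plate controls were median of neutral control wells for no effect and mitoxantrone controls for full effect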
EBV LMP1 NFkB: Epstein-Barr LMP1 NF-kappaB reporter inhibition | LMP1-induced NF-kappaB luciferase reporter cells, luminescence | inhibition, % at 12.5 µM | 350,000 compounds, 0.69% hits; in the data active = inhibition above about 41%; inconclusive = no clear call, values can overlap the other calls;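 also: 0% = neutral control wells and 100% = reference inhibitor control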
LGR2 antag: Drosophila LGR2 receptor signaling inhibition; inhibition, % at 9.99 µM; HEK293 LGR2, CRE-luciferase, bursicon-stimulated, 4 h; 380,000 compounds, 0.35% hits; AID 720647;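 active = drop in luminescence signal, shown as inhibition above about 50% in the replicate tests, limit read from the data, passing the limit was not always enough; inconclusive = probably only some replicates passing the limit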;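 also: agonist challenge used bursicon conditioned medium at about half maximal strength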
An asterisk follows results filed as active; ? = inconclusive; . = no result shown. Only some compounds are listed: those with a hit (about 3.1% of all), similar ones and a draw of the others.

SMILES	TROY signal inh	TWEAK Fn14 block	EWS-Fli block	PAX8 reporter	EBV LMP1 NFkB	LGR2 antag
CCSCc1nnc(SCC(=O)c2ccc(OC)cc2)n1C	.	84*	.	.	-4	.
COc1ccc(-n2nnnc2-c2ccccc2)cc1	3	32	.	.	12	.
O=C(c1ccccn1)N1CC2(C1)[C@H](c1ccccc1)[C@@H](CO)N2C(=O)C1CCCC1	.	.	-1	.	.	-8
CC1CCC(C(C)C)C(OC(=O)C[n+]2cccc(C(N)=O)c2)C1 (stereo unspecified)	3	-16	.	.	-8	.
CN(C)S(=O)(=O)c1ccc(C(=O)Nc2nc(-c3cc4ccccc4o3)cs2)cc1	51*	-16	-36	-8	2	5
Cc1c(/C(O)=C2/C(=O)C(=O)N(CCN3CCOCC3)C2c2ccco2)cnn1-c1ccccc1 (stereo unspecified)	74*	85*	14	-35	12	29
Cc1ccc(S(=O)(=O)CC(N)=O)cc1	-9	0	7	.	-8	-14
Cc1ccc(N(C)S(=O)(=O)c2cccc(C(=O)OCC(=O)c3c(N)n(C)c(=O)n(C)c3=O)c2)cc1	52*	38	-3	0	11	23
COc1ccccc1-c1cc2nc(-c3ccccc3)cc(N3CCN(C(=O)c4ccoc4)CC3)n2n1	4	21	22	67*	5	36
CO[C@@H]1CN(C)C(=O)c2ccc(NC(=O)c3ccccc3)cc2OC[C@H](C)N(CC2CC2)C[C@H]1C	.	.	5	.	.	-29
COc1ccc(-c2nnc(N(C)C(=O)c3ccno3)s2)cc1	.	50*	.	.	3	.
O=C(Nc1ccc(F)cc1)N1CC(=O)N2[C@H](CO)[C@@H](c3ccc(-c4ccccc4)cc3)[C@@H]2C1	.	.	60*	-8	.	-10
N#C/C(=C\Nc1ccc2c(c1)OCCO2)c1nc2ccccc2[nH]1	66*	61*	.	.	-39	.
COC(=O)c1ccccc1NC(=O)c1ccccc1OC	3	-3	.	.	19	.
COc1ccc(C(c2c(C)n(C)n(-c3ccccc3)c2=O)c2c(C)n(C)n(-c3ccccc3)c2=O)c(OC)c1OC	-2	-6	10	-15	80*	-3
NC(N)=N/N=C/c1ccccc1	-12	15	.	.	-10	.
Cc1ccc2nc(NC(=O)c3cccs3)sc2c1	23	78*	.	-23	4	.
O=c1[nH]c2ccc(Cl)cc2c(-c2ccccc2)c1SC(=S)N1CCCCC1	2	77*	.	.	3	.
COc1ccc2c3c(n(C)c2c1)[C@H](CO)N(Cc1ccccc1F)CC31CCN(C(C)=O)CC1	.	.	3	.	.	-17
O=C(Nc1cc(Cl)ccc1-n1cncn1)c1ccc([N+](=O)[O-])o1	4	5	37	63*	-3	19
COc1ccc(S(=O)(=O)N(C)C[C@H]2OCCCC[C@H](C)Oc3ccc(NC(=O)Nc4cccc5ccccc45)cc3C(=O)N([C@H](C)CO)C[C@H]2C)cc1	.	.	3	6	.	6
C[C@@H]1CN([C@@H](C)CO)C(=O)c2cc(NC(=O)Nc3ccc(F)cc3)ccc2O[C@@H](C)CCCCO[C@@H]1CN(C)Cc1ccncc1	.	.	0	-11	.	22
C[C@@H]1CN([C@H](C)CO)C(=O)c2cc(NC(=O)Nc3ccccc3)ccc2O[C@@H](C)CCCCO[C@@H]1CN(C)Cc1ccc(Cl)c(Cl)c1	.	.	9	86*	.	-16
CCN1C(=O)C2(SC(NC(C)=O)=NN2C(C)=O)c2cc(C)cc(C)c21 (stereo unspecified)	-3	1	-3	27	-1	-24
O=C(c1ccccc1)N1CCSc2sccc2C1=O	-40	-4	67*	54	72*	98*
SMILES	TROY signal inh	TWEAK Fn14 block	EWS-Fli block	PAX8 reporter	EBV LMP1 NFkB	LGR2 antag
CN1C(=O)c2cc(NC(=O)c3ccccc3)ccc2OC[C@@H]2O[C@H](CC(=O)NC3CCCC3)CC[C@@H]21	.	.	0	-25	.	-2
C[C@H](NC(=O)C[C@H]1C=C[C@H](NC(=O)C2CCOCC2)[C@H](CO)O1)c1ccccc1	.	.	-4	-4	.	4
O=C(Nc1ccccc1C(=O)O)c1ccccc1	2	-14	.	.	-20	.
COc1ccc2c3c([nH]c2c1)[C@@H](CO)N(C(=O)c1ccncc1)CC31CCN(C(=O)C2CCC2)CC1	.	.	-4	.	.	14
CCCNC(=O)C[C@H]1CC[C@@H]2[C@H](COC[C@H](O)CN2Cc2ccc(Cl)c(Cl)c2)O1	.	.	5	-9	.	-6
Cc1cccc2sc(NNC(=O)c3ccc(S(=O)(=O)N4CCc5ccccc5C4)cc3)nc12	29	44	8	77*	-19	28
COc1ccccc1NC(=O)N[C@H]1C=C[C@@H](CC(=O)NCc2ccc(Cl)c(Cl)c2)O[C@H]1CO	.	.	7	15	.	11
O=C(NC[C@H]1[C@H](c2ccccc2)[C@H](CO)N1CC1CCCC1)C1CC1	.	.	-1	-12	.	4
COc1ccc(-c2nn(-c3ccccc3)cc2/C=C2/SC(=S)N(CCC(=O)O)C2=O)c(C)c1	61*	14	6	0	11	.
C(=Cc1cccnc1)c1ccncc1	16	18	-4	16	6	11
Cc1ccc(-c2csc3ncnc(N4CCN(C(=O)c5ccco5)CC4)c23)cc1	5	11	3	22	0	1
CC(=O)Nc1ccc(SCC(=O)c2cc(C)n(-c3ccccc3F)c2C)cc1	66*	87*	.	-36	-16	18
O=C1c2cccc3c([N+](=O)[O-])ccc(c23)C(=O)N1c1ccc(Cl)cn1	62*	7	.	.	9	7
CC(=O)Nc1ccc(NC(=O)c2ccc(NS(=O)(=O)c3cc(C(C)(C)C)cc(C)c3C)cc2)cc1	14	5	9	68*	1	3
Cc1ccc(-c2cnc(C3CC3)o2)cc1S(=O)(=O)Nc1ccccc1	12	28	.	.	-4	.
COc1cccc(-c2ccc3c(c2)[C@@H]2[C@@H](CCN2C(=O)NC2CCCCC2)[C@H](CO)N3C)c1	.	.	5	86*	.	-5
COCCn1c(C)cc(C(=O)CSc2nc3ccccc3c(=O)[nH]2)c1C	5	69*	.	-108	-6	.
CCOc1ccc(NC(=O)c2ccc3c(=O)n(-c4ccc(OC)cc4OC)c(=S)[nH]c3c2)cc1	1	-7	5	20	12	6
COc1ccc(NC(=O)COC(=O)c2c3c(nc4ccccc24)CCCC3)cc1	42	59*	.	12	7	.
O=[N+]([O-])c1ccc(COc2ccc(-c3[nH]ncc3-c3ccc(Cl)cc3)c(O)c2)cc1	23	51*	.	27	-11	10
O=C(Nc1cnc2ccccn2c1=O)c1ccc(Cl)cc1Cl	73*	82*	41	-34	44*	71*
CNC[C@@H]1Oc2ccc(NC(=O)Nc3ccccc3)cc2C(=O)N([C@H](C)CO)C[C@H]1C	.	.	.	-9	.	-7
